Bioassay records as filed in PubChem.
Jurkat NFkB inh = lowers PMA/ionomycin-induced NF-kB signal in Jurkat cells | 330,000 compounds, 0.53% hits | PMA/ionomycin-induced NF-kB luciferase reporter, luminescence | inhibition, % at 4 µM; in the data active = inhibition above about 50%
Shn3 inh set2 = reduces Shn3 3'UTR luciferase signal in osteoblasts | 360,000 compounds, 0.52% hits | Clone20 osteoblast Shn3 3'UTR firefly luciferase, 24 h | inhibition, % at 12.5 µM;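 active = mean inhibition of at least 75% with every replicate also reaching 75%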
Beta apoptosis = blocks beta cell apoptosis. protection from apoptosis, % (concentration not given with the values). 300,000 compounds, 0.8% hits. INS-1E cytokine-induced death, ATP luminescence, 48 h; percent of positive-control rescue, neutral wells zero;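 active = Every replicate reaches about 75%, or at least half do and their mean reaches it too, limit read from the data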;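 also: higher means more ATP so stronger rescue from cytokine killing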
Calb FLC = C. albicans growth modulation with fluconazole | C. albicans CaCi-2 (fluconazole-resistant clinical isolate) + fluconazole, Alamar Blue growth, 48 h | 300,000 compounds, 0.57% hits | growth inhibition, % (test concentration not listed);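 active = growth inhibition above about 58% in most replicates, limit read from the data, passing the limit was not always enough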;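 also: all wells also contain fluconazole at 8 µg/ml as a sub-toxic cotreatment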
697 NFkB inh = lowers PMA/ionomycin-induced NF-kB signal in 697 B cells. 697 B-cell NF-kB luciferase reporter, 16 h. inhibition, % at 4 µM. 330,000 compounds, 0.33% hits. AID 435022; in the data active = inhibition above about 35%
697 NFkB conf = inhibitors of the PMA/ionomycin-induced NF-kB reporter in 697 B cells, retest; shares compounds with 697 NFkB inh; 697 B-cell NF-kB luciferase, 16 h; inhibition, % at 4 µM; 2,000 compounds, 35% hits; in the data active = inhibition mostly above about 28%, no sharp cut-off; inactive = mostly below about 22%
Numbers stand for hits; 0 = inactive; ? = inconclusive; - = no result given. This is a sample that favours compounds with a hit; in the whole collection about 2% have one here.

SMILES	Jurkat NFkB inh	Shn3 inh set2	Beta apoptosis	Calb FLC	697 NFkB inh	697 NFkB conf
Oc1c(CN2CCCCC2)ccc2cccnc12	-	0	-	-	-	-
CC(C)C(=O)Nc1nnc(NC(=S)Nc2ccccc2)s1	0	0	0	0	0	-
O=C(O)CCCCCn1c(SCc2cc(=O)n3ccccc3n2)nc2ccsc2c1=O	0	0	0	0	36	0
COc1ccc(-c2nn(CC(=O)NCCc3ccccc3)c(=S)n2C)cc1	0	0	0	0	0	-
CC1=CC(C)(C)Nc2ccc(OC(=O)C(Cc3ccccc3)N3C(=O)c4ccccc4C3=O)cc21 (stereo unspecified)	0	0	0	0	66	50
COc1ccc(-c2n(Cc3ccccc3)c3ccccc3[n+]2Cc2ccccc2)cc1	0	0	113	?	41	33
COc1cc(C2C(C#N)=C(N)Oc3cc(N)ccc32)cc(OC)c1OC (stereo unspecified)	0	0	0	-	39	45
CC(=O)Oc1ccc(CC(C(=O)O)N2C(=O)c3ccccc3C2=O)cc1 (stereo unspecified)	0	0	0	0	0	-
O=S(=O)(Oc1ccccc1-c1ccccc1)c1ccccc1	-	0	-	-	-	-
CC1(Cc2ccc3ccccc3n2)C(=O)Nc2ccc(OC(F)(F)F)cc21 (stereo unspecified)	-	0	-	-	-	-
Cc1ccc(C(C)C)c(OCc2ccc(C(=O)N/N=C/c3ccc(O)c(O)c3)cc2)c1	0	0	0	0	0	0
CC(C)Oc1ccc(S(=O)(=O)N2CCOCC2)cc1NC(=O)CSC(=S)N1CCCC1	-	0	-	-	-	-
O=C(NCCS(=O)(=O)N1CCN(c2cccc(Cl)c2)CC1)c1ccco1	0	0	0	0	35	0
CC1CCN(S(=O)(=O)c2ccc(C(=O)Nc3ccccn3)cc2)CC1	0	0	0	0	0	-
N=c1ccn2c(n1)OC1C(O)C(CO)OC12 (stereo unspecified)	0	0	0	0	54	60
CCC(=O)NC(c1cc(Cl)c2ccccc2c1O)C(C)C (stereo unspecified)	0	0	0	-	0	-
CCc1c(C)sc(NC(=O)C2CC2c2ccccc2)c1C(N)=O (stereo unspecified)	0	0	0	0	0	0
CCc1nc2c(OCC3CCCCC3)cccn2c1N(C=O)Cc1ccc(OC)cc1	-	0	-	-	-	-
O=C(N/N=C/c1cccnc1)c1cc(-c2ccccc2OCc2ccccc2)n[nH]1	0	-	0	0	35	26
CC(=O)Nc1ccc(SCC(=O)c2cc(C)n(-c3ccccc3)c2C)cc1	0	0	0	0	0	-
CCCOc1ccc(/C=N/Nc2ccccc2[N+](=O)[O-])c(O)c1	0	0	0	0	0	0
CCCCN1C(=O)C(C#N)CC2=C1CC(C)(C)CC2=O (stereo unspecified)	-	0	-	-	-	-
COC(=O)[C@@]12OC[C@]34[C@H]([C@@H](O)[C@@H]1O)[C@@]1(C)C(=O)C(O[C@@H]5OC(CO)[C@@H](O)[C@@H](O)[C@@H]5O)=C[C@@H](C)[C@@H]1C[C@H]3OC(=O)[C@H](OC(=O)/C=C(\C)C(C)(C)OC(C)=O)[C@@H]24 (stereo partly specified)	0	-	0	-	44	80
O=C(OCC(O)CO)c1ccccc1Nc1ccnc2cc(Cl)ccc12 (stereo unspecified)	0	0	0	-	41	0
Cn1cccc1/C=N/NC(=O)c1ccco1	0	0	0	0	0	-
SMILES	Jurkat NFkB inh	Shn3 inh set2	Beta apoptosis	Calb FLC	697 NFkB inh	697 NFkB conf
CCc1n[nH]c(=S)n1/N=C/c1cc(Br)c(O)c(OC)c1	0	0	0	0	36	0
CCc1ccccc1NC(=S)NN	0	-	0	0	0	-
O=C(N/N=C/c1ccsc1)c1ccccn1	0	0	0	0	0	-
CCn1c(CN2CCN(c3ccc(Cl)cc3)CC2)nc2ccccc21	0	0	0	0	46	51
COc1ccc(C2C(C#N)=C(N)Oc3cc(N)ccc32)cc1 (stereo unspecified)	0	0	0	0	0	-
CCc1c(C(=O)NC2CCCc3ccccc32)[nH]c(C)c1C(C)=O (stereo unspecified)	0	0	0	0	0	0
c1ccc(-c2ccc(-c3nc(-c4ccncc4)no3)cc2)cc1	0	0	0	0	0	0
Cc1nnc2ccc(-c3ccc(NC(=O)Cc4cccs4)cc3)nn12	0	0	0	0	36	0
CC1=CC(C)(C)Nc2ccc(OC(=O)CN3C(=O)c4ccccc4C3=O)cc21	0	0	0	0	59	39
N/C(=N\OC(=O)/C=C/c1ccccc1Cl)c1ccccn1	0	0	0	0	0	0
COc1ccccc1/C=C1\SC(=S)N(CCC(=O)Nc2nnc(C)s2)C1=O	0	0	0	0	51	29
CCOc1ccc(-c2nnc(SCC(=O)NC3CC3)o2)cc1	0	0	0	-	60	56
Cc1ccc(C(=O)N/C(=C\c2ccc(-c3cccc([N+](=O)[O-])c3)o2)C(=O)NCCCN(C)C)cc1	0	0	0	0	0	-
CCN(CC(=O)Nc1ccc(OC)cc1)C(=O)c1ccc2c(=O)n3c(nc2c1)CCC3	0	0	0	-	0	-
O=C(O)c1ccccc1N/N=C\c1ccnc2ccccc12	0	0	0	0	0	0
C/C(=N\NC(=O)c1cc(-c2ccc(C)s2)[nH]n1)c1ccco1	0	0	0	0	0	-
Cc1ccc(Nc2nc(N3CCOCC3)nc(N3CCOCC3)n2)cc1C	0	0	0	0	55	47
O=C(O)C1=C(C(=O)Nc2cc(C(F)(F)F)ccc2Cl)CCCC1	0	0	0	0	37	0
COc1cccc(OC)c1C(=O)OCC(=O)N(c1ccccc1)C1CCCCC1	0	0	0	-	0	-
COc1cccc(C(=O)Nc2ccc3c(cc2=O)[C@@H](NC(C)=O)CCc2cc(OC)c(OC)c(OC)c2-3)c1	0	0	0	0	0	-
CC(C)(C)c1ccc(-c2nnc(SCC(=O)NC3CC3)o2)cc1	0	0	0	-	57	39
CCOc1ccc2nc(NC(=O)c3ccccn3)sc2c1	0	0	77	0	0	0
Cc1cccc(NC(=O)[C@H](Cc2c[nH]c3ccccc23)NC(=O)[C@@H]2Cc3ccccc3CN2)c1	0	0	-	0	0	0
CC1=CC(=O)C=C(C)C1=NOS(=O)(=O)c1ccccc1	-	0	-	0	-	-
COC(=O)C1=C(C)N(CC2CC2)C(=NCc2cccc(C(F)(F)F)c2)N[C@H]1c1ccccc1	0	0	0	-	0	-
Cc1ccsc1C(=O)N1CCCC(N(C)Cc2ccccc2)C1 (stereo unspecified)	0	0	0	0	0	-
CN1/C(=C/c2cccc[n+]2CCO)Sc2ccccc21	0	0	0	0	0	-
Cc1cc(=O)oc2cc(OCC(=O)N3CCC(C(N)=O)CC3)ccc12	0	0	-	0	0	-
Fc1ccc(-c2cn3ccccc3n2)cc1	0	0	0	0	0	-
